D1 ag = agonists of human D1 dopamine receptor. hit rate 1% among 360,000. HEK293 T-REx D1 cells, calcium flux, agonist mode. activation, % at 2 µM. AID 504660. P21728; further: 0% is about no effect
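Tetracycline-induced HEK293 TREx D1 cells, force-coupled to calcium signalling, were dye-loaded with a no-wash calcium kit. Compound was pin-added after a 10 s baseline. Fluorescence was read kinetically at 1 cycle/s for 180 s, with calcium rises flagged as agonism.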
D1 potentiator = enhances dopamine response at the human D1 receptor | hit rate 0.036% among 360,000 | potentiation, % at 10 µM | P21728 | HEK293 TREx D1 cells, calcium flux, dopamine EC20 potentiation; in the data active means potentiation above about 30%; further: 0% is about no effect
TRHR agonist = agonists of human TRH receptor; P34981; TRHR cells, calcium flux fluo-8, FDSS agonist mode; activation, % at 2 µM; hit rate 0.18% among 360,000; AID 493084; further: 0% is about no effect
Target sequence (P34981 whole entry, looked up): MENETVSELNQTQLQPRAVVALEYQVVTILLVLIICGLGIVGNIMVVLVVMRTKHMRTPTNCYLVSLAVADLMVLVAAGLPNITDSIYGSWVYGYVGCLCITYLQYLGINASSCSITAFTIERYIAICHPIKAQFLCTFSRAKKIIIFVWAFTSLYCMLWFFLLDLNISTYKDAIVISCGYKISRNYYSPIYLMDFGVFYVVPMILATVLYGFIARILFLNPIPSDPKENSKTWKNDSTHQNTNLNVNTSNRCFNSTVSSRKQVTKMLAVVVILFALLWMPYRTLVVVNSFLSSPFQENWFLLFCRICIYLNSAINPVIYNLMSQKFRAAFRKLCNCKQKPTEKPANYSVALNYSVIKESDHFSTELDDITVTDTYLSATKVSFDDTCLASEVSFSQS
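TRHR-expressing cells loaded with fluo-8 calcium dye; 23 nL library compound pin-transferred, kinetic FDSS fluorescence (Ex 480/Em 530) recorded about 180 s for agonist-induced calcium release, before a 10 nM TRH EC20 addition for potentiator mode.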
TRHR PAM = TRH receptor (human) allosteric enhancement; P34981; TRHR cells, fluo-8 calcium fluorescence, EC20 TRH enhancement; enhancement, % at 2 µM; hit rate 0.66% among 360,000; AID 493056; in the data active means enhancement above about 30%; further: 0% is about no effect
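TRHR-expressing cells loaded with fluo-8 calcium dye were read kinetically (ex 480/em 530) during compound addition, then stimulated with an EC20 of TRH (10 nM final). Enhancement of the Gq-mediated intracellular calcium response was scored.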
D1 antagonist = blocks dopamine activation of the human D1 receptor; P21728; HEK293 TREx D1 cells, calcium flux, dopamine EC80; active compounds read low; activity change, negative = inhibition, % at 10 µM; hit rate 3.2% among 360,000; in the data active means activity change below about -30%; further: on the % scale 0 is the no-effect control and ±100 the full control effect
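HEK293 T-REx cells expressing inducible, force-coupled D1 receptor; no-wash Ca dye, 30–90 min RT. Cmpd → 180 s read at 1 Hz → EC80 DA → 180 s read.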
LDHA block = inhibitors of human lactate dehydrogenase A; P00338; activity change, % (values are at about 110 or 230 µM); purified LDHA, NADH/diaphorase-resazurin fluorescence; active compounds read low; AID 1347041; hit rate 0.15% among 480,000; in the data active means activity change below about -30%;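 further: plate controls were DMSO wells for no effect and wells without enzyme for full effect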
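Human LDH5 at 2 nM final in Tris HCl pH 7.4 with 0.06 mM NADH and 0.2 mM pyruvate, reacted 5 minutes at room temperature. Remaining NADH coupled via diaphorase/resazurin; resorufin fluorescence read at 0 and 20 minutes, normalized to enzyme-free and DMSO wells.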
Numbers without * were called inactive. Compounds with a hit are over-represented: about 3.6% of the library has one in this group of screens. Unless noted, no stated cut-off is given here; in the data, active means activation above about 30%; inactive means the rest.

For Cc1ccc(S(=O)(=O)N2CCCN(C(=O)c3cncn3-c3ccccc3)CC2)cc1 the results were LDHA block -37*.
Screening Cc1ccc(N/N=C/c2ccc(C#N)cc2)cc1Cl returned LDHA block 4.
Screening Cc1ccc(-n2[nH]c(C)c(C=Nc3ccc(Br)cn3)c2=O)cc1 returned D1 ag 2, D1 potentiator -8, TRHR agonist 0, TRHR PAM 0, D1 antagonist -33* and LDHA block -2.
CCOc1ccc(N2C(=O)/C(=C/c3cccs3)N(C)C2=S)cc1 was read as D1 ag 7, D1 potentiator -8, TRHR agonist 1, TRHR PAM -7, D1 antagonist -37* and LDHA block -5.
Cc1ccc(CN(Cc2ccccc2)C(=S)NCC(=O)NCc2cccnc2)o1 was read as D1 ag 0, D1 potentiator -3, TRHR agonist 0, TRHR PAM 1, D1 antagonist -48* and LDHA block -1.
Screening CCn1nnc2cc(C(=O)Nc3nc(-c4ccc(C)c(C)c4)cs3)ccc21 returned LDHA block -11.
Oc1ccc(Cl)cc1CNCc1ccc(F)c(F)c1 was read as D1 ag 18, D1 potentiator -4, TRHR agonist 2, TRHR PAM 1, D1 antagonist -3 and LDHA block -7.
For C=CCOC(=O)C1=C(C)NC(=O)NC1/C=C/c1ccccc1 (stereo unspecified) the results were D1 ag 1, D1 potentiator -4, TRHR agonist 0, TRHR PAM 4, D1 antagonist -31* and LDHA block -3.
Screening O=S(=O)(NCC(c1cccnc1)N1CCN(c2ccc(F)cc2)CC1)c1ccc(F)cc1 (stereo unspecified) returned D1 ag -2, D1 potentiator -6, TRHR agonist 0, TRHR PAM -2, D1 antagonist -23 and LDHA block -6.
For Cc1ccc(NC(=O)c2ccc3c(c2)CCC3)cc1C the results were LDHA block 4.
`Cc1ccc(S(=O)(=O)N2CCN(C)CC2)cc1-c1nnc2c3ccccc3c(C)nn12` gave D1 ag 0, D1 potentiator 1, TRHR agonist -1, TRHR PAM -3, D1 antagonist -33* and LDHA block 0.
COc1ccc(C(=O)NCc2ccc3c(c2)CCN3C(=O)c2ccc(C)cc2)cc1 was read as D1 ag 4, D1 potentiator -2, TRHR agonist -1, TRHR PAM 0, D1 antagonist -9 and LDHA block 3.
Screening CCCCCC(=O)N1C[C@@H](n2cc(-c3ccc(F)cc3)nn2)[C@H](O)C[C@@H]1c1ccc(C)cc1 returned LDHA block -34*.
CS(=O)(=O)c1ccc2nc(NC(=O)CCNC(=O)c3ccc(Cl)cc3)sc2c1 was read as D1 ag 0, D1 potentiator -4, TRHR agonist 1, TRHR PAM -9, D1 antagonist -47* and LDHA block -2.
For Cc1ccc(C)c(S(=O)(=O)NCc2cccnc2)c1 the results were D1 ag -2, D1 potentiator -6, TRHR agonist 0, TRHR PAM 5, D1 antagonist 8 and LDHA block 2.
For CCn1c(N2CCN(CC(=O)c3ccc(OC)cc3)CC2)nc2ccccc21 the results were D1 ag -1, D1 potentiator -3, TRHR agonist 0, TRHR PAM 2, D1 antagonist -50* and LDHA block -6.
`O=c1c(O)c(-c2ccccc2)oc2ccccc12` gave LDHA block -14.
`Cc1ccc(NC(=O)CSc2nnc(C)c(=O)n2N)cc1Cl` gave D1 ag 4, D1 potentiator -4, TRHR agonist -1, TRHR PAM 9, D1 antagonist 2 and LDHA block -12.
For COc1cccc(C2/C(=C(\O)c3ccc4c(c3)OCCO4)C(=O)C(=O)N2Cc2cccnc2)c1 (stereo unspecified) the results were D1 ag 1, D1 potentiator -3, TRHR agonist 0, TRHR PAM 8, D1 antagonist -9 and LDHA block 0.
Screening Cc1cccc(/N=C/c2sc3ccccc3c2O)n1 returned D1 ag 52*, D1 potentiator -6, TRHR agonist 10, TRHR PAM 14, D1 antagonist 3 and LDHA block -3.
For O=C(CN1CCC2(CC1)OCCO2)c1ccc2cc[nH]c2c1 the results were D1 ag 2, D1 potentiator -3, TRHR agonist 0, TRHR PAM 0, D1 antagonist 20 and LDHA block -8.
CCOC(=O)N1CCN(C(=O)c2nc3ccccc3s2)CC1 was read as D1 ag 4, D1 potentiator 4, TRHR agonist 0, TRHR PAM -1, D1 antagonist -34* and LDHA block -6.
CCOc1ccc(NC(=O)Cn2c3ncccc3c(=O)n2-c2ccc(CC)cc2)cc1 was read as D1 ag 4, D1 potentiator -3, TRHR agonist 0, TRHR PAM -1, D1 antagonist -4 and LDHA block -9.
`Cc1ccc(N2C(S)=C(C#N)C(=O)NC2c2ccco2)cc1` (stereo unspecified) gave D1 ag 2, D1 potentiator -6, TRHR agonist 0, TRHR PAM 1, D1 antagonist -47* and LDHA block 1.
Screening COC(=O)c1ccc(COC(=O)c2ccc(Cl)cc2O)cc1 returned LDHA block 2.
c1ccc(CNc2ncnc3nc[nH]c23)cc1 was read as D1 ag 2, D1 potentiator -6, TRHR agonist 0, TRHR PAM -6, D1 antagonist 0 and LDHA block -5.
Cc1ccc(CCNC(=O)CS(=O)Cc2nc(-c3ccccc3C)oc2C)cc1 (stereo unspecified) was read as D1 ag 2, D1 potentiator -3, TRHR agonist 0, TRHR PAM -5, D1 antagonist -10 and LDHA block -4.
For Cc1ccc(NC(=O)c2cc(S(=O)(=O)N3CCCc4ccccc43)ccc2F)cc1F the results were D1 ag 6, D1 potentiator -3, TRHR agonist 4, TRHR PAM -9, D1 antagonist -31* and LDHA block 4.
For Cc1c(-c2ccccc2)c(=O)oc2cc(OCC(=O)OC(C)(C)C)ccc12 the results were LDHA block 10.
Screening CCCCOC(=O)c1ccc(Nc2nc3ccccc3nc2NS(=O)(=O)c2ccccc2)cc1 returned LDHA block 1.
`Cc1cccc(-n2ncc3c(NCCc4ccc(S(N)(=O)=O)cc4)ncnc32)c1` gave D1 ag 0, D1 potentiator -10, TRHR agonist 0, TRHR PAM -6, D1 antagonist -48* and LDHA block -9.
